KB-V1 cytotox: qHTS assay for MDR1-selective chemotherapeutics: Primary screen using the drug-selected MDR subline cells KB-V1. Potency, µM (titrated, usually from 46.1 µM), most hits filed as cytotoxic. AID 1347076, 2019. actives 3.4% (n = 400,000). KB-V1 MDR cells viability, CellTiter-Glo, 72 h; note: nearly all actives have a fitted effect of over 60% in size
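In this primary screen, KB-V1 cells overexpressing P-gp are incubated with library compounds (lowest to highest concentration) for 72 h at 37 degrees C before a luminescent ATP viability read.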
SW480 rereplic: A quantitative high throughput screen for small molecules that induce DNA re-replication in SW480 colon adenocarcinoma cells; AID 624297, 2012; Potency, µM (titrated, usually from 46.1 µM), usual class: activators; SW480 DNA re-replication, Hoechst DNA content imaging, 48 h; actives 1.8% (n = 340,000); note: nearly all actives have a fitted effect of over 55% in size
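Per well, 250 cells were exposed to pinned compound for 48 hr. Nuclear DNA was visualised with Hoechst (40 min, 37 C) and total object intensity recorded by fluorescence scanning.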
KB-3-1 tox: qHTS assay for MDR1-selective chemotherapeutics: Primary screen using the parental adenocarcinoma cell KB-3-1. Potency, µM (highest dose often 46.1 µM), most hits filed as cytotoxic. KB-3-1 viability, CellTiter-Glo ATP luminescence, 72 h. actives 1.4% (n = 400,000). AID 1347075, 2019; note: nearly all actives have a fitted effect of over 60% in size
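KB-3-1 cells, DMEM (no phenol red) + 10% FBS; compound by pin transfer, 72 h, 37 °C. Readout: CellTiter-Glo luminescence after 10 min. Data normalized, curve-fitted.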
ELG1 repair inh: qHTS screen for small molecules that inhibit ELG1-dependent DNA repair in human embryonic kidney (HEK293T) cells expressing luciferase-tagged ELG1. HEK293T ELG1-luciferase reporter, luminescence, 16 h; DNA damage induced by 5-fluorouridine. AID 504467, 2011. actives 2.3% (n = 330,000). Potency, µM (top dose mostly 46.1 µM), usual class: inhibitors; note: nearly all actives have a fitted effect of over 55% in size
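Quantitative HTS, concentration-response format. 2,000 cells/well co-treated with 5-fluorouridine and compound, 16 hr in 5% CO2 at 37 °C; ONE-Glo luminescence read after 30 min.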
MCF10A rerep: A quantitative high throughput screen for small molecules that induce DNA re-replication in MCF 10a normal breast cells. MCF 10A DNA re-replication, Hoechst nuclear intensity, 48 h. Potency, µM (top dose mostly 46.1 µM), usual class: activators. actives 2.9% (n = 350,000). AID 624296, 2012; note: nearly all actives have a fitted effect of over 50% in size
Each line names hits and unclear results; the compound was inactive in the other large screens. Most compounds without a hit are left out; they make up all but 8.1% or so of the library. Calls come from the whole dose curve; as a rule, active = well fitted curve in the direction sought with a large enough effect; inconclusive = small, poorly fitted or top-dose-only effect, or another doubt; inactive = no such curve, though single readings can be large; an effect the other way counts as inactive or inconclusive.

CC12CCC3C(CCCC4CC(=O)CCC43C)C1CCC2O (configuration not stated)	KB-V1 cytotox 7.3µM, KB-3-1 tox inconclusive (no result: ELG1 repair inh)
O=P(O)(O)c1ccccc1OCCOCCOCCOCCOc1ccccc1P(=O)(O)O	ELG1 repair inh inconclusive
C[n+]1c(-c2ccccc2)cc(CCCCc2cc(-c3ccccc3)[n+](C)c(-c3ccccc3)c2)cc1-c1ccccc1	KB-3-1 tox inconclusive, ELG1 repair inh inconclusive, MCF10A rerep inconclusive
C=CCC1(C(C)CCC)C(=O)N=C(S)NC1=O (configuration not stated)	none (no result: KB-V1 cytotox, KB-3-1 tox, ELG1 repair inh)
Cc1cc(C(=O)OCC(=O)Nc2ccc(F)cc2)c(C)n1C1CC1	KB-V1 cytotox 23µM, ELG1 repair inh inconclusive
O=C1NC(=O)C(CCc2ccncc2)(Cc2cccc(Cl)c2Cl)C(=O)N1c1ccc(Br)cc1 (configuration not stated)	KB-V1 cytotox 8.2µM, SW480 rereplic 12µM, KB-3-1 tox 5.2µM, ELG1 repair inh 16µM, MCF10A rerep 4.6µM
Cc1cc(C)cc(C(=O)OC2CC3CCC(C2)N3C)c1 (configuration not stated)	MCF10A rerep inconclusive (no result: KB-V1 cytotox, KB-3-1 tox, ELG1 repair inh)
Cc1ccc2c(Cl)cc(Cl)c(O)c2n1	SW480 rereplic 10µM, MCF10A rerep 21µM (no result: ELG1 repair inh)
NC(=Nc1ccccc1)NN=Cc1c[nH]c2ccccc12	KB-V1 cytotox 2.6µM, SW480 rereplic 6.5µM, KB-3-1 tox inconclusive (no result: ELG1 repair inh)
C#C[C@]1(O)CC[C@H]2[C@@H]3CCC4=Cc5nc6nc7ccccc7n6cc5C[C@]4(C)[C@H]3CC[C@@]21C	KB-V1 cytotox inconclusive, SW480 rereplic 7.9µM, ELG1 repair inh 7.9µM, MCF10A rerep inconclusive
Cc1c(O)c(=O)ccn1C	MCF10A rerep inconclusive
CC(C)(C)c1ccc(O)cc1	none (no result: KB-V1 cytotox, KB-3-1 tox, ELG1 repair inh)
CO[C@H]1[C@@H](O)CC(OC2[C@@H](O)CC(OC3[C@@H](O)C[C@H](OC4CC[C@@]5(C)C(CCC6C5CC(O)[C@]5(C)[C@H](C7=CC(=O)OC7)CCC65O)C4)O[C@@H]3C)O[C@@H]2C)O[C@@H]1C (some centres not stated)	none (no result: KB-V1 cytotox, KB-3-1 tox, ELG1 repair inh)
CC(C)CCOP(=O)(c1ccc(N(C)C)cc1)C(O)c1ccc(C(C)C)cc1 (configuration not stated)	KB-V1 cytotox inconclusive, SW480 rereplic inconclusive
Cc1ccccc1-[n+]1c(-c2ccccc2)cc(-c2ccccc2)cc1-c1ccccc1	SW480 rereplic 2.3µM, KB-3-1 tox 6.5µM, ELG1 repair inh inconclusive
O=C(O)c1ccc(-[n+]2c(-c3ccccc3)cc(-c3ccccc3)cc2-c2ccccc2)cc1	none
CNC(=O)O/N=C/C(C)(C)S(C)=O (configuration not stated)	none (no result: SW480 rereplic, ELG1 repair inh, MCF10A rerep)
Cc1cc2oc(=O)cc(-c3ccccc3)c2c(C)c1-c1ccc(CO)cc1	ELG1 repair inh inconclusive, MCF10A rerep inconclusive
COc1cc([N+](=O)[O-])c2nc(C)ccc2c1[N+](=O)[O-]	KB-V1 cytotox inconclusive, SW480 rereplic 15µM, MCF10A rerep inconclusive (no result: ELG1 repair inh)
Cc1cc(=O)oc2cc(OCC(=O)N3CCN(Cc4ccc5c(c4)OCO5)CC3)ccc12	ELG1 repair inh 6.5µM
COc1cccc(CNc2ccc(S(N)(=O)=O)cc2)c1OCc1ccccc1F	KB-V1 cytotox 21µM, KB-3-1 tox inconclusive, ELG1 repair inh inconclusive
Cc1ccc(C(=O)N[C@@H](C)CN2C3=NC[C@@H](Cc4ccccc4)N3C[C@H]2Cc2ccc(O)cc2)cc1Br	KB-3-1 tox inconclusive
CCOC(=O)C12C(=O)OCC1C2c1ccccc1 (configuration not stated)	KB-3-1 tox inconclusive (no result: SW480 rereplic, ELG1 repair inh, MCF10A rerep)
Clc1ccc(CS[C@@H](Cn2ccnc2)c2ccc(Cl)cc2Cl)cc1	MCF10A rerep inconclusive (no result: KB-V1 cytotox, KB-3-1 tox, ELG1 repair inh)
CC1CC2CC(=O)CCC2(C)C2CCC3(C)C(O)CCC3C12 (configuration not stated)	KB-V1 cytotox 5.8µM, KB-3-1 tox inconclusive (no result: SW480 rereplic, ELG1 repair inh, MCF10A rerep)
COC1C(O)C(C)OC(OC2CCC3(C)C(CCC4C3C(O)CC3(C)C(C5=CC(=O)OC5)CCC43O)C2)C1O (configuration not stated)	KB-V1 cytotox 0.18µM, SW480 rereplic 1.3µM, KB-3-1 tox 0.21µM, MCF10A rerep 0.26µM (no result: ELG1 repair inh)
COc1cccc(/C=N/NC(=O)c2c(C)nc3ccc(Br)cn23)c1	SW480 rereplic inconclusive
O=C1C[C@@H]2OCC=C3CN4CC[C@]56c7ccccc7N1[C@@H]5[C@@H]2[C@H]3C[C@H]46 (tested in a mixture with another compound)	none (no result: KB-V1 cytotox, KB-3-1 tox, ELG1 repair inh, MCF10A rerep)
Cc1sc2c(c1C)C(c1cccs1)=NCC(=O)N2CC(=O)NCc1cccs1	KB-V1 cytotox inconclusive, MCF10A rerep inconclusive
O=P(Nc1ccccc1)(Nc1ccccc1)Oc1cccc(Cl)c1	ELG1 repair inh 16µM
O=c1oc(-c2cccc(C(F)(F)F)c2)nn1-c1ccc(C(F)(F)F)cn1	KB-3-1 tox inconclusive, ELG1 repair inh inconclusive, MCF10A rerep inconclusive
CN1C(=O)NC(=O)/C(=C\C=C\c2ccccc2[N+](=O)[O-])C1=O	SW480 rereplic 15µM, KB-3-1 tox inconclusive, ELG1 repair inh inconclusive, MCF10A rerep inconclusive
NS(=O)(=O)c1ccc(CCNC(=O)c2ccc(Cl)c(S(=O)(=O)N3CCCCC3)c2)cc1	KB-3-1 tox inconclusive, ELG1 repair inh 16µM
CN(C)C(=O)Oc1c(Cl)cc(Cl)c2cccnc12	none
[O-]c1ccccc1-[n+]1c(-c2ccccc2)cc(-c2ccccc2)cc1-c1ccccc1	KB-3-1 tox 12µM, ELG1 repair inh inconclusive, MCF10A rerep inconclusive
O=C(N/N=C\c1ccc(COc2ccc([N+](=O)[O-])cc2)o1)c1cccc(Cl)c1	ELG1 repair inh inconclusive
c1ccc(CNC2CCCCCCC2)cc1 (tested in a mixture with another compound)	KB-V1 cytotox 23µM (no result: ELG1 repair inh)
N#Cc1cc2c(nc1SCC(=O)Nc1cccc(F)c1)C1CCN2CC1	KB-V1 cytotox 10µM, KB-3-1 tox inconclusive (no result: SW480 rereplic, ELG1 repair inh, MCF10A rerep)
C[C@H]1CCC/C=C/C2C[C@H](O)CC2[C@H](O)/C=C/C(=O)O1 (some centres not stated)	KB-V1 cytotox 0.41µM, SW480 rereplic inconclusive, KB-3-1 tox 0.026µM, ELG1 repair inh inconclusive, MCF10A rerep 0.26µM
Cc1ccc(S(=O)(=O)NN=Cc2cc(Cl)ccc2O)cc1	MCF10A rerep inconclusive (no result: ELG1 repair inh)
O=C1C=CC2C3C(=O)N(c4ccccc4)C(=O)C3C1N2Cc1ccccc1 (configuration not stated)	KB-V1 cytotox 18µM, SW480 rereplic 3.7µM, KB-3-1 tox inconclusive, MCF10A rerep inconclusive (no result: ELG1 repair inh)

From PubChem
